This note sets out measurements from the supplement of paper PMC10127200.

Molecules are shown by their SMILES. Structures can show the parent of a compound that is named as a salt.

In this assay the test system is DU145. Description: Euclidean distance of Cell Painting phenotypic profile (signed KS, 77 features) to DMSO centroid (dimensionless distance); 5 or 10 uM (library dependent); higher = stronger phenotypic change vs DMSO (phenoactivity). As to conditions: 48 h. An outline of the steps:
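Phenoactivity is computed as Euclidean distance to the median vehicle profile. The profiles, drawn from 77 Harmony features scored as signed Kolmogorov-Smirnov statistics versus same-plate vehicle wells, were corrected for plate position, correlation-weighted and replicate-averaged at the top dose. Stained cells were imaged confocally at 20X (9 fields/well) after 48 h with library compounds at 10 or 5 uM, 0.1% DMSO final, in five cancer lines and a healthy fibroblast line.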
The compound `C#C[C@]1(O)CC[C@H]2[C@@H]3CCc4cc(OC)ccc4[C@H]3CC[C@@]21C` [Mestranol] gave an Euclidean distance of 0.785.

Regarding `CCCC1CC(C(=O)NC(C(C)Cl)C2OC(SC)C(O)C(O)C2O)N(C)C1` (stereo not given) [Clindamycin alcoholate], the Euclidean distance is 1.04.

In turn, `Nc1nc(=O)c2nc(CNc3ccc(C(=O)N[C@@H](CCC(=O)O)C(=O)O)cc3)cnc2[nH]1` [Folic acid] returned an Euclidean distance of 0.987. The figure for `Cc1ccc(NCCCc2ccccc2)c(N)c1` is 0.826; for `COC(=O)N[C@H](C(=O)N1CCC[C@H]1c1nc(-c2ccc3c(c2)O[C@@H](c2ccccc2)n2c-3cc3cc(-c4c[nH]c([C@@H]5CCCN5C(=O)[C@@H](NC(=O)OC)C(C)C)n4)ccc32)c[nH]1)C(C)C` [Elbasvir] it is 1.26.

Consider `O=c1ccn([C@@H]2O[C@H](COP(=O)(O)OP(=O)(O)OP(=O)(O)OP(=O)(O)OC[C@H]3O[C@@H](n4ccc(=O)[nH]c4=O)[C@H](O)[C@@H]3O)[C@@H](O)[C@H]2O)c(=O)[nH]1` [Diquafosol Tetrasodium], for which the Euclidean distance was determined as 0.599. `O=C1Nc2ccccc2C1=O` [Isatin]: the Euclidean distance came to 1.26. The figure for `CC1(C)NC(=O)N(c2ccc([N+](=O)[O-])c(C(F)(F)F)c2)C1=O` [Nilutamide] is 1.03; for `CC12CCC(CC1=O)C2(C)C` (stereo not given) [Camphor] it is 0.875.

`CCCCc1nc(Cl)c(CO)n1Cc1ccc(-c2ccccc2-c2nnn[nH]2)cc1` [Losartan Potassium (DuP 753)] displayed an Euclidean distance of 0.847. For `C[C@@H]1C[C@H]2[C@@H]3CCC4=CC(=O)C=C[C@]4(C)[C@@]3(F)[C@@H](O)C[C@]2(C)[C@@]1(O)C(=O)CO` [Dexamethasone (DHAP)] the value was 2.14; for `O=C(NC1CCOCC1)c1ccc(-c2cc(-c3c[nH]nc3-c3ccccn3)ccn2)cc1`, 0.674; for `COC(=O)Nc1nc2cc(Sc3ccccc3)ccc2[nH]1` [Fenbendazole], 3.05. As for `CS(=O)(=O)c1ccc(-c2cnc(N)c(C(=O)Nc3ccccc3)n2)cc1`, the Euclidean distance was 1.29. `CC(C)(Oc1ccc(C(=O)c2ccc(Cl)cc2)cc1)C(=O)O` [Fenofibric acid]: the Euclidean distance turned out to be 0.978. The compound `Cc1[nH]c(/C=C2\C(=O)Nc3ccccc32)c(C)c1CCC(=O)O` [TSU-68 (SU6668. Orantinib)] registered an Euclidean distance of 0.85. For `CNC[C@H](O)c1cccc(O)c1` [Phenylephrine HCl] the value was 0.788. The compound `CCCCCOc1ccccc1/C(=C\SC)n1ccnc1` [Neticonazole Hydrochloride] came in with an Euclidean distance of 0.848. The figure for `NC[C@H](O)c1ccc(O)c(O)c1` [Noradrenaline bitartrate monohydrate] is 0.963; for `CC(C)(O)c1ccccc1CC[C@@H](SCC1(CC(=O)O)CC1)c1cccc(/C=C/c2ccc3ccc(Cl)cc3n2)c1` [Montelukast Sodium] it is 0.759.

For the compound `CN1CCN(CCOc2cc(OC3CCOCC3)c3c(Nc4c(Cl)ccc5c4OCO5)ncnc3c2)CC1` [Saracatinib (AZD0530)], the Euclidean distance came to 1.78. The figure for `O=C(Nc1cccnc1)N1CCC(Cc2cccc(Oc3ccc(C(F)(F)F)cn3)c2)CC1` is 0.774. `Nc1nc(NC2CC2)c2ncn([C@H]3C=C[C@@H](CO)C3)c2n1` [Abacavir]: the Euclidean distance is 1.02. For `C=C1/C(=C\C=C2/CCC[C@]3(C)[C@@H]([C@H](C)/C=C/[C@H](C)C(C)C)CC[C@@H]23)C[C@@H](O)C[C@@H]1O` [Doxercalciferol] the value was 6.05; for `C=C1CC/C=C(/C)CC[C@@H]2[C@@H]1CC2(C)C` [Œ≤-Caryophyllene], 0.86. The figure for `NCc1ccc(S(N)(=O)=O)cc1` [Mafenide Acetate] is 1.24. For `Nc1nc(F)nc2c1ncn2[C@@H]1O[C@H](COP(=O)(O)O)[C@@H](O)[C@@H]1O` [Fludarabine Phosphate] the value was 1.94. Consider `CCOC(=O)N1CCC(=C2c3ccc(Cl)cc3CCc3cccnc32)CC1` [Loratadine], for which the Euclidean distance worked out at 0.839.

`COc1ccc2c(c1)c(CC(=O)O)c(C)n2C(=O)c1ccc(Cl)cc1` [Indomethacin] came in with an Euclidean distance of 1.66. For `NC(=O)N1c2ccccc2CC(=O)c2ccccc21` [Oxcarbazepine] the value was 1.26; for `CC(C)CCCC(C)N` (stereo not given) [Octodrine (2-Amino-6-methylheptan)], 0.851. The figure for `CN(C)C(=O)COC(=O)Cc1ccc(OC(=O)c2ccc(NC(=N)N)cc2)cc1` [Camostat Mesilate] is 1.08; for `C[C@]12CC[C@@H]3c4ccc(O)cc4CC[C@H]3[C@@H]1CCC2=O` [Estrone] it is 0.761; for `Cc1ccnc(NS(=O)(=O)c2ccc(N)cc2)n1` [Sulfamerazine] it is 0.847. The figure for `CCNC(=O)c1[nH]nc(-c2cc(Cl)c(O)cc2O)c1-c1ccc(OC)cc1` is 2.8; for `CC[C@@H]1C(=O)OC[C@@H]1Cc1cncn1C` [Pilocarpine HCl] it is 0.725; for `C[C@H]1O[C@@H](n2cc(F)c(=O)[nH]c2=O)[C@H](O)[C@@H]1O` [Doxifluridine] it is 0.886. In turn, `Cc1ccccc1C(=O)Nc1ccc(C(=O)N2CCCC(O)c3cc(Cl)ccc32)c(C)c1` (stereo not given) [Tolvaptan] had an Euclidean distance of 0.873. As for `C[C@@H](N)[C@H]1CC[C@H](C(=O)Nc2ccncc2)CC1`, the Euclidean distance stood at 3.45.

Turning to `CC(CCc1ccccc1)NCC(O)c1ccc(O)c(C(N)=O)c1` (stereo not given) [Labetalol HCl], the Euclidean distance was 0.701.
